Experimental data published in PubChem BioAssay.
Activity calls are given as the source filed them. The rule behind the calls is not given here. Where a SMILES comes first, the peptide text is derived from it. [ ]: non-standard residue; d: D form. The star is where a group is joined. ξ: configuration not given here. Cbz = O=C(OCc1ccccc1)*; ξK = NCCCCC(N)C(=O)O

target: Pantothenate synthetase (Mycobacterium tuberculosis (strain ATCC 25618 / H37Rv)) (UniProt P9WIL5); assay: Coupled enzyme confirmation of inhibitors against recombinant Mtb PanC (AID 375); settings: coupled enzyme assay; at 10 µM, active compounds read high;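 note: 0% = full reaction with vehicle and 100% = no enzyme background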
Sequence (P9WIL5 whole entry, looked up): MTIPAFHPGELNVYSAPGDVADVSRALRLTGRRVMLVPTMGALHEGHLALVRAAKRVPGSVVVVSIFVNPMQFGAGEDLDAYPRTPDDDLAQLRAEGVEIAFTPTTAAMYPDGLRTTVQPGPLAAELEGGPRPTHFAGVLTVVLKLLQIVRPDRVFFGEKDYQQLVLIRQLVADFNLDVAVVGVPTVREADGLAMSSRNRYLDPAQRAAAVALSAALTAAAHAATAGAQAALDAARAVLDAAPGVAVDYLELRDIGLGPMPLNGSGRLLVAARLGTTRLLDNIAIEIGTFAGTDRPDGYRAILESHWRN

SMILES | inhibition
CCOc1cc(N2CCOCC2)c(OCC)cc1NC(=O)COC(=O)CCc1c[nH]c2ccccc12 | 0% (inactive)
O=C(Cn1ccc2ccccc2c1=O)Nc1ccc2c(c1)OCO2 | 6% (inactive)
COC(=O)C(CCCCNC(=O)OCc1ccccc1)NC(=O)CN (centres undefined) (H-Gly-[ξK](Cbz)-OMe) | 0% (inactive)
O=C(O)COc1ccc(Oc2ccccc2)cc1 | 3% (inactive)
C=CCn1c(=O)[nH]c2cc(C(=O)N3CCN(c4cc(C)ccc4C)CC3)ccc2c1=O | 4% (inactive)
CCCc1cc(-c2n[nH]c(C)c2-c2ccc(C(=O)OCC)o2)c(O)cc1O | 6% (inactive)
CCOC(=O)c1ccc(NC(=O)COc2ccc(-n3cnnn3)cc2)cc1 | 0% (inactive)
CCn1c(NC(=O)c2cccc(Cn3cc(Cl)cn3)c2)nc2ccccc21 | 0% (inactive)
OCCNCCCCOc1ccccc1F | 0% (inactive)
C1CNCCNCCNCCN1 | 0% (inactive)
CCCSc1nc2c(cnn2-c2ccc(Cl)cc2)c(=O)[nH]1 | 0% (inactive)
O=C(CSc1nnc(-c2ccc(Br)o2)n1Cc1ccccc1)c1ccccc1F | 2% (inactive)
CCC(C)(C)n1nnnc1C(c1ccc(OC)c(OC)c1)N1CCN(c2ccc(F)cc2)CC1 (centres undefined) | 0% (inactive)
O=c1c2ccccc2[nH]c(=S)n1CCN1CCC(=C(c2ccc(F)cc2)c2ccc(F)cc2)CC1 | 4% (inactive)
O=C(Nc1ccccc1)C1=C(O)CC(c2ccoc2)CC1=Nc1ccccc1 (centres undefined) | 0% (inactive)
COc1ccc(-n2c(=O)c3c4c(sc3n3c(C)nnc23)CCCC4)cc1 | 3% (inactive)
Cc1cc(Br)c(S(=O)(=O)n2nnc3ccccc32)cc1C | 2% (inactive)
CC1Cc2ccccc2N1C(=O)c1cnsn1 (centres undefined) | 0% (inactive)
Cc1cccc(Cn2c(=O)n(Cc3ccco3)c(=O)c3ccccc32)c1 | 0% (inactive)
O=P(O)(CN1CCCCCC1)CN1CCCCCC1 | 0% (inactive)

SMILES | inhibition
O=C(CSc1nc(-c2ccc(F)cc2)cs1)N1CCOCC1 | 0% (inactive)
COc1ccccc1NC(=O)C1=C(C)Nc2nc(CCCO)nn2C1c1cccnc1 (centres undefined) | 1% (inactive)
CSc1c(CC(=O)NCCO)n(C)c2ccccc12 | 0% (inactive)
O=C(Cc1nc2ccccc2s1)c1ccc(O)cc1O | 8% (inactive)
CCCCc1cc(=O)oc2cc(C)cc(OC(C)C(=O)O)c12 (centres undefined) | 0% (inactive)
CCC(C)(C)NC(=O)CN(C(=O)c1snc(C(N)=O)c1N)c1ccc2c(c1)OCO2 | 11% (inactive)
CCn1cc(C(=O)O)c(=O)c2cc(F)c(N3CCN(C(=O)Nc4ccccc4)CC3)cc21 | 1% (inactive)
CCN(CC)C(=O)Cn1ncc2c1-c1ccccc1OC2 | 0% (inactive)
Cn1c(=O)c2c(nc(SCC(=O)NCc3ccc4c(c3)OCO4)n2Cc2ccccc2)n(C)c1=O | 0% (inactive)
COc1ccc(-c2ccc(Nc3ccc(S(=O)(=O)N4CCCC4)cc3)nn2)cc1OC | 11% (inactive)
Cc1ccc(N2CC(C(=O)N3CCN(C(=O)c4ccco4)CC3)CC2=O)cc1 (centres undefined) | 0% (inactive)
Cc1csc(NC(=O)C2CCCO2)n1 (centres undefined) | 0% (inactive)
COc1cccc(C2=NOC(C(=O)Nc3cc(C)nn3-c3ccccc3)C2)c1OC (centres undefined) | 0% (inactive)
Cc1nnc(SCc2cnc(-c3ccccc3)o2)[nH]c1=O | 0% (inactive)
CSc1ccccc1NC(=O)CN(c1ccccc1)S(=O)(=O)N(C)C | 3% (inactive)
CC(C)n1c(=NC(=O)c2ccco2)c(C#N)cc2c(=O)n3ccccc3cc21 | 0% (inactive)
COc1ccccc1N1CCN(C(=O)c2ccc3nc(-c4ccco4)c(-c4ccco4)nc3c2)CC1 | 9% (inactive)
CSc1nc2ccccc2c(=O)n1N | 0% (inactive)
CCCOc1ccc(S(=O)(=O)NCCCN2CCOCC2)c2ccccc12 | 0% (inactive)
